C diff growth: C. difficile growth inhibitors, primary screen, HTS. Clostridium difficile clinical isolate growth, OD600, 24 h; stronger effect = lower value. growth activity, negative = inhibition, % at 16 µg/mL (by protocol). 86,000 compounds, 0.25% hits;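 active = mean growth activity at or below -80% and every replicate also at or below -80%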;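 note: 0% = DMSO wells and -100% = levofloxacin 16 µg/mL wells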
T cruzi growth: T. cruzi intracellular proliferation inhibitors, primary screen, cell-based, beta-gal Tulahuen parasites, NIH3T3 host, luminescence; T. cruzi beta-gal in NIH3T3, GalScreen luminescence, 90 h; inhibition, % at 8.34 µM; 77,000 compounds, 5.9% hits;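 active = mean inhibition above about 93%, with at least 55% of replicates each passing it, limit read from the data, passing the limit was not always enough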
Pf Dd2 growth: P. falciparum Dd2 growth inhibitors, primary screen, SYBR Green fluorescence, single dose replicates. 72 h; stronger effect = lower value. activity change, % at 10 µM. 94,000 compounds, 2.3% hits. AID 1159554, 2015; in the data active = activity change below about -80%
* marks the source's active call; other numbers are inactive results; u = inconclusive; x = no result given; ! = a repeat was not active. A selection: hits, their analogues and other compounds. The true share with any hit is near 6.8%.

SMILES | C diff growth | T cruzi growth | Pf Dd2 growth
COc1ccc2c3c(n(C)c2c1)[C@H](CO)N(Cc1ccccc1)CC31CCN(C(=O)C2CC2)CC1 | 1 | x | -83*
COc1ccc(S(=O)(=O)Nc2ccc3c(c2)C(=O)N([C@H](C)CO)C[C@@H](C)[C@H](CN(C)Cc2ccc(Cl)c(Cl)c2)OCCCC[C@H](C)O3)cc1 | x | 12 | -84*
O=C(C[C@H]1C=C[C@@H](NS(=O)(=O)c2ccc(F)cc2)[C@@H](CO)O1)N1CCC(Cc2ccccc2)CC1 | -1 | 66 | -32
COc1ccc(NC(=O)Nc2ccc3c(c2)C(=O)N([C@@H](C)CO)C[C@H](C)[C@@H](CN(C)Cc2ccc(C(F)(F)F)cc2)OCCCC[C@@H](C)O3)cc1 | 5 | 66 | -91*
COc1ccc(S(=O)(=O)N(C)C[C@@H]2OCCCC[C@H](C)Oc3ccc(NS(=O)(=O)c4ccc(C)cc4)cc3C(=O)N([C@H](C)CO)C[C@@H]2C)cc1 | -2 | 113* | -62
O=C(c1cccnc1)N1CCCCN2[C@H](C1)[C@@H](c1ccc(C#Cc3cccnc3)cc1)[C@@H]2CO | -12 | 83 | 2
O=C(C[C@@H]1CC[C@@H]2[C@H](COC[C@H](O)CN2C(=O)Nc2cc(Cl)cc(Cl)c2)O1)N1CCOCC1 | -101*! | -25 | x
CCC(=O)N(C)C[C@@H]1Oc2cc(C#CC3CCCCC3)ccc2S(=O)(=O)N([C@H](C)CO)C[C@H]1C | -24 | 82 | -37
CCC(=O)NC[C@H]1[C@H](c2ccc(C3=CCCC3)cc2)[C@H](CO)N1C(C)=O | 5 | 23 | 0
O=C(CC1CC1)Nc1ccc2c(c1)[C@H]1C[C@@H](CC(=O)N3CCCCC3)O[C@@H](CO)[C@H]1O2 | 0 | 86 | -16
C[C@@H]1CN([C@H](C)CO)S(=O)(=O)c2ccc(C#Cc3ccccn3)cc2O[C@H]1CN(C)C | 5 | x | 28
CC(=O)N(C)C[C@@H]1Oc2ncc(C#C[C@H](C)O)cc2C(=O)N([C@H](C)CO)C[C@@H]1C | 4 | 5 | 31
Cc1ccccc1S(=O)(=O)N1[C@H](C#N)[C@H](c2ccc(C#CC3CCCC3)cc2)[C@@H]1CO | 8 | x | -90*
COc1ccc(CN(C)C[C@@H]2Oc3ccc(NC(=O)CCCCCC(=O)Nc4ccccc4N)cc3CC(=O)N([C@@H](C)CO)C[C@@H]2C)cc1 | -3 | x | -87*
CCCNC(=O)N1C[C@H]2[C@@H](c3ccccc31)[C@H](CO)N2Cc1ccccc1F | 9 | 34 | -9
CCCC#Cc1ccc2c(c1)O[C@H](CN(C)C(=O)Nc1ccc(OC)cc1)[C@H](C)CN([C@@H](C)CO)S2(=O)=O | -3 | 86 | -51
C[C@@H]1CN([C@@H](C)CO)C(=O)c2cc(NS(=O)(=O)c3ccc(F)cc3)ccc2O[C@H]1CN(C)Cc1ccc(C(=O)Nc2ccccc2N)cc1 | -5 | x | -85*
C=C[C@@H](CO)NS(=O)(=O)c1ccc(Br)cc1 | 1 | x | x
COc1ccccc1NC(=O)N1CCCCN2[C@H](CO)[C@@H](c3ccc(C#CC4CC4)cc3)[C@@H]2C1 | 13 | x | -45
COc1cccc(-c2ccc3c(c2)[C@H]2[C@H](CCN2C(=O)Nc2ccccc2OC)[C@H](CO)N3C)c1 | 14 | 86 | -26
COc1ccc(S(=O)(=O)Nc2ccc3c(c2)CC(=O)N([C@H](C)CO)C[C@H](C)[C@@H](CN(C)S(=O)(=O)c2ccc(OC)cc2)O3)cc1 | 8 | 9 | -49
COc1ccc(S(=O)(=O)N(C)C[C@@H]2Oc3ccc(NC(=O)CCCCCC(=O)Nc4ccccc4N)cc3CC(=O)N([C@@H](C)CO)C[C@@H]2C)cc1 | -5 | 30 | -92*
COc1ccc(NC(=O)N2CCCCN3[C@H](CO)[C@H](c4ccc(C#Cc5ccccc5)cc4)[C@H]3C2)cc1 | 50 | 62 | -48
N#C[C@@H]1[C@H](c2ccccc2)[C@H](CO)N1C(=O)c1ccccc1F | -7 | -67 | 20
Cc1ccc(S(=O)(=O)Nc2ccc3c(c2)CC(=O)N([C@H](C)CO)C[C@@H](C)[C@@H](CN(C)CC2CC2)O3)cc1 | -7 | 19 | -18
SMILES | C diff growth | T cruzi growth | Pf Dd2 growth
C[C@@H]1CN([C@H](C)CO)C(=O)c2c(c3ccccc3n2C)-c2ccccc2CO[C@H]1CN(C)S(=O)(=O)c1ccc(C(F)(F)F)cc1 | -1 | x | -89*
C[C@H]1CN([C@@H](C)CO)C(=O)c2cc(NC(=O)CCC(F)(F)F)ccc2O[C@@H]1CN(C)Cc1ccc(C(=O)Nc2ccccc2N)cc1 | 10 | x | -86*
Cc1ccc(S(=O)(=O)N(C)C[C@H]2OCCCC[C@H](C)Oc3ccc(NC(=O)C4CCCCC4)cc3C(=O)N([C@@H](C)CO)C[C@H]2C)cc1 | 4 | 63 | -89*
C[C@H]1CN([C@@H](C)CO)S(=O)(=O)c2ccc(/C=C/c3ccccc3)cc2O[C@H]1CN(C)C(=O)c1ccccc1 | 22 | 125* | u
Cc1ccc(S(=O)(=O)Nc2ccc3c(c2)C(=O)N([C@@H](C)CO)C[C@H](C)[C@@H](CN(C)S(=O)(=O)c2ccc(Cl)cc2)OCCCC[C@@H](C)O3)cc1 | -1 | 74 | u
C[C@H]1CN([C@@H](C)CO)S(=O)(=O)c2ccc(-c3ccccc3)cc2O[C@@H]1CN(C)C(=O)C1CCCCC1 | 11 | 86 | -40
C[C@@H]1CCCCO[C@H](CN(C)Cc2ccc(C(F)(F)F)cc2)[C@@H](C)CN([C@@H](C)CO)C(=O)c2cc(NC(=O)Nc3ccccc3)ccc2O1 | 6 | 70 | -82*
C[C@@H]1CCCCO[C@@H](CN(C)Cc2ccc3c(c2)OCO3)[C@H](C)CN([C@@H](C)CO)C(=O)c2cc(NC(=O)Nc3ccccc3)ccc2O1 | 4 | 84 | -76
C[C@@H]1CN([C@H](C)CO)S(=O)(=O)c2ccc(C#CC3CCCCC3)cc2O[C@@H]1CN(C)C | 17 | 51 | -81*
CNC[C@H]1Oc2cc(-c3ccc(C(=O)N(C)C)cc3)ccc2S(=O)(=O)N([C@H](C)CO)C[C@@H]1C | 1 | 7 | -7
COc1ccc2c3c([nH]c2c1)[C@H](CO)N(Cc1ccncc1)CC31CN(S(C)(=O)=O)C1 | 15 | x | -43
CC(C)NC(=O)N(C)C[C@H]1Oc2c(NC(=O)c3nc4ccccc4s3)cccc2C(=O)N([C@H](C)CO)C[C@H]1C | 0 | -16 | -83*
CCC(=O)Nc1ccc2c(c1)OC[C@H](C)N(C(=O)CC)C[C@H](C)[C@H](OC)CN(C)C2=O | x | 1 | x
C[C@@H]1CCCCO[C@H](CN(C)Cc2ccc(C(F)(F)F)cc2)[C@@H](C)CN([C@H](C)CO)C(=O)c2cc(NC(=O)CCCCCC(=O)Nc3ccccc3N)ccc2O1 | 1 | x | -93*
CC(C)NC(=O)Nc1cccc2c1O[C@H](CN(C)S(=O)(=O)c1cn(C)cn1)[C@@H](C)CN([C@@H](C)CO)C2=O | -6 | -50 | 15
